# Article PMC4336329 (PLoS ONE, 2015)
# Among all 310,000 compounds or so, about 14,000 (4.5%) showed an effect of 50% or more. Effects have a minus sign here. Only a selection was taken, and strong results are over-represented in it overall.
# Target: human ether-à-go-go-related gene (hERG) potassium channel (human, UniProt Q12809)
# Test: primary screen, population patch clamp on CHO cells stably expressing hERG; higher = less effect of the substance
# 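Further: peak tail current of the secondary pulse compared with the same well before compound.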
# human ether-à-go-go-related gene (hERG) potassium channel, sequence (Q12809 whole entry, looked up): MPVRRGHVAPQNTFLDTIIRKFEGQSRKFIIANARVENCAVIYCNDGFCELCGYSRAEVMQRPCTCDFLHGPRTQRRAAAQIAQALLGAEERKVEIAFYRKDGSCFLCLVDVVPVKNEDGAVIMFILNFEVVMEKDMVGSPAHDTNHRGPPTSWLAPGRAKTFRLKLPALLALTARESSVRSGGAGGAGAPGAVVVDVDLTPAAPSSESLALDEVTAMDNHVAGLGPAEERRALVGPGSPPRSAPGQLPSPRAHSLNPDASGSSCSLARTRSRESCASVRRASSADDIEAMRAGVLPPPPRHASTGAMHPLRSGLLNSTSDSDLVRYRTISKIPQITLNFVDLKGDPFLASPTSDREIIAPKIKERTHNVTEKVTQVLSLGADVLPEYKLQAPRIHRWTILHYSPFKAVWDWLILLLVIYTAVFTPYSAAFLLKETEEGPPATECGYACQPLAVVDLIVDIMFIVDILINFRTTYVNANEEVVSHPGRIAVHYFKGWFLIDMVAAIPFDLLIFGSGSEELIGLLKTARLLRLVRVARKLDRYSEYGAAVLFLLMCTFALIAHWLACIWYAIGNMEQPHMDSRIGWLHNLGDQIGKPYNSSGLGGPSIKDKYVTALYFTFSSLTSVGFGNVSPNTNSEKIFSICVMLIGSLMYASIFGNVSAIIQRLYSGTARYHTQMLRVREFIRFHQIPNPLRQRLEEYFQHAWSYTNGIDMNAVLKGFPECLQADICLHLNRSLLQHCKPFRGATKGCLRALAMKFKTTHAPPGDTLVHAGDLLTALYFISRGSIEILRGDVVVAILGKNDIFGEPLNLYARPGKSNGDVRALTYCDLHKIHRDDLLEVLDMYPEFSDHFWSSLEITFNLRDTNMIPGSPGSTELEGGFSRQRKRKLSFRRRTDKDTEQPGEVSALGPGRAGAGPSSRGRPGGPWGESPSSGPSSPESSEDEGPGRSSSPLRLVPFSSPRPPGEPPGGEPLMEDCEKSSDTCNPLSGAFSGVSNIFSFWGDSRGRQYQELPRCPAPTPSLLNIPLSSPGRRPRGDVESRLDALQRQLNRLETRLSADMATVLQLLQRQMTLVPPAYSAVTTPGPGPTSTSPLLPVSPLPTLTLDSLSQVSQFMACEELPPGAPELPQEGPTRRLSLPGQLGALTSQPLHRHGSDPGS
row,Structure (SMILES),"hERG current change (%, negative = inhibition) at 10uM"
1,CCC(=O)N1CCN(c2ccccc2NC(=O)c2ccc(-c3cccc([N+](=O)[O-])c3)o2)CC1,-34.1%
2,Cl.O[Si](CCCN1CCCCC1)(c1ccc(F)cc1)C1CCCCC1 (stereo not shown),-54.3%
3,COc1ccccc1NC(=S)N(Cc1ccccc1)Cc1cccs1,14.9%
4,Cc1ccc(CN2CCN(Cc3cn[nH]c3-c3cccc(F)c3)CC2CCO)o1 (stereo not shown),-25.8%
5,C/C(=N\Nc1ccccn1)c1ccc(C#N)cc1,-19.3%
6,COc1ccc(C)cc1NC(=O)CSc1nnc(COc2ccccc2)n1Cc1ccco1,-9.46%
7,COc1ccc(-n2c(-c3ccc(Br)cc3)c[n+]3c2CCCCC3)cc1.[Br-],-80.3%
8,O=C(/C=C\Nc1cccc(F)c1)c1cccs1,11.7%
9,CN(C)c1ccc(/C=C/C=C/c2sc3ccccc3[n+]2C)cc1.[O-][Cl+3]([O-])([O-])[O-],-42.6%
10,CC(C)Nc1nnc(SCC(=O)N2CCN(C(=O)c3ccco3)CC2)s1,-2.72%
11,Cc1ccc(N2CC(C(=O)N3CCC(C(=O)Nc4nnc(C(C)C)s4)CC3)CC2=O)cc1 (stereo not shown),10.7%
12,Nc1nc(COC(=O)c2ccc3c(c2)OCCO3)nc(Nc2ccccc2)n1,10.2%
13,CCOC(=O)COc1nc(Nc2ccccc2C)nc(N(C)C)n1,1.92%
14,CCCCOc1ccc(C(=O)N/C(=C/C=C/c2ccccc2)C(=O)O)cc1,19.8%
15,CCCCC1CC(/C(C)=N/NC(N)=O)OC1=O (stereo not shown),-6.35%
16,FC(F)(F)c1cccc(-c2noc(CN3CCOCC3)n2)c1,6.74%
17,Cc1ccc(N2C(=O)C(CC(=O)Nc3cccc(F)c3)N(C3CC3)C2=O)cc1 (stereo not shown),-7.13%
18,Cc1cccc(CCN(Cc2cc3cccc(C)c3[nH]c2=O)C(=O)N2CCOCC2)c1,-29.4%
19,COc1ccc(/C=N/NC(=O)CNc2ccc(Br)cc2)c(C(=O)O)c1OC,13.9%
20,CCN(CC)CCCn1c2c(c(SCC(=O)Nc3cccc(C(C)=O)c3)nc1=O)CCC2,-59.4%
21,COc1ccccc1OCCCn1cc(C(=O)C2CC2)c2ccccc21,-2.64%
22,CCCn1nc(C(=O)NNC(=O)CCCOc2ccc(OC)cc2)c2ccccc2c1=O,-8.53%

row,Structure (SMILES),"hERG current change (%, negative = inhibition) at 10uM"
1,Cc1ccc2c(C)c(C(=O)N3CCC(N4CCC(C(=O)NC5CC5)CC4)CC3)oc2c1,-59.1%
2,O=C(NCc1ccccc1F)C1CCCN(c2cnccn2)C1 (stereo not shown),13.4%
3,CC(C)CCNC(=O)CN(C(=O)CCC(=O)Nc1nccs1)c1ccc2c(c1)OCCO2,-4.45%
4,O=C(NCC1CCCO1)C(c1ccncc1)N(Cc1ccc(F)cc1)C(=O)CN1C(=O)c2ccccc2S1(=O)=O (stereo not shown),-58.3%
5,CCOC(=O)c1cc2c(=O)n3ccccc3nc2n(C)c1=NC(=O)c1c(-c2c(F)cccc2Cl)noc1C,14%
6,Cc1cccc(-n2c(SCC(=O)NCc3ccco3)nnc2-c2ccco2)c1,-75.7%
7,Cc1cc(/C=C(/C#N)C(=O)O)c(C)n1CCC(C)C,4.68%
8,O=C(Nc1cccc(-c2cccc(F)c2)c1)C1CCN(Cc2ccc(CO)o2)CC1,-70.3%
9,COc1ccc(-c2c[n+]3c(n2-c2c(C)n(C)n(-c4ccccc4)c2=O)CCCCC3)cc1.[Br-],4.43%
10,CC(C)N(Cc1nccn1C)C(=O)c1cc(COc2ccc(-n3cncn3)cc2)on1,-51.5%
11,Cc1cccc2cc(CN(Cc3ccccc3)C(=O)N(C)C)c(=O)[nH]c12,-11.5%
12,O=C1Nc2ccc(Br)cc2C(c2ccccc2)=NC1O (stereo not shown),13.1%
13,COc1ccc(NC(=S)N(CCN(C)C)C(C)c2ccco2)cc1 (stereo not shown),-16.6%
14,O=c1cc(CN2CCN(Cc3ccccc3)CC2)c2cc(O)ccc2o1,-68.2%
15,O=C(NCCCN1CCCC1=O)c1cccc(Oc2ccccc2)c1,10.5%
16,COc1ccc(-c2csc(NC(=O)c3ccccc3NS(=O)(=O)c3ccc(F)c(F)c3)n2)cc1,19.3%
17,CCOC(=O)C1C(c2cccc(F)c2)NC(=S)NC1(O)C(F)(F)F (stereo not shown),-14.4%
18,O=C(COc1ccccc1)N1CCc2ccccc2C1,10%
19,COc1c(Cl)cc(Cl)cc1C(=O)Nc1ccc(CN2CCOCC2)cc1,8.37%
20,COC(=O)c1ccc(COC(=O)Cc2n[nH]c(=O)c3ccccc23)cc1,-1.24%
21,CC(C)C(c1nnnn1Cc1ccc(F)cc1)N1CCN(C(=O)c2ccco2)CC1 (stereo not shown),-49.1%
